Source: the supplement of paper PMC8387472
Where a name gives a salt, the structure may show the parent alone. ± gives the standard deviation of the averaged measurements.

Columns and labels:
[1] = tested on: 6.0 (DMSO control at this site: 1-bp insertion 0.296, MH deletion 0.491, edited 0.076) ACGATTGGCCCCCACAAAGCGGACCAGCCAGCGTGCTAGGGAATAAGGCCAACTTGCACCC; assay: fraction of edited reads among all mapped reads; higher = more Cas9 editing; details: mESC; 2uM; 72 h treatment, harvest day 5
[2] = tested on: 6.0 (DMSO control at this site: 1-bp insertion 0.296, MH deletion 0.491, edited 0.076) ACGATTGGCCCCCACAAAGCGGACCAGCCAGCGTGCTAGGGAATAAGGCCAACTTGCACCC; assay: fraction of microhomology deletions among edited reads; higher = more MH deletions; details: mESC; 2uM; 72 h treatment, harvest day 5
[3] = tested on: 6.0 (DMSO control at this site: 1-bp insertion 0.296, MH deletion 0.491, edited 0.076) ACGATTGGCCCCCACAAAGCGGACCAGCCAGCGTGCTAGGGAATAAGGCCAACTTGCACCC; assay: fraction of 1-bp insertions among edited reads; higher = more 1-bp insertion outcomes; details: mESC; 2uM; 72 h treatment, harvest day 5
[4] = tested on: mESC LDLR-Dup GFP reporter (SpCas9 MH-deletion repair); assay: fraction of GFP+ cells relative to DMSO control (fold change); higher = more MH-deletion repair to in-frame LDLR (or more editing); details: 2 µM; 7 days post-transfection
[5] = tested on: 24.0 GACCACAGCCCCCAGCAGGGGAGGCCCCCAGCAGGGGAGGCCCACACCTGCCCCAGCACCT; assay: fraction of edited reads among all mapped reads; higher = more Cas9 editing; details: mESC; 2uM; 72 h treatment, harvest day 5
[6] = tested on: 24.0 GACCACAGCCCCCAGCAGGGGAGGCCCCCAGCAGGGGAGGCCCACACCTGCCCCAGCACCT; assay: fraction of microhomology deletions among edited reads; higher = more MH deletions; details: mESC; 2uM; 72 h treatment, harvest day 5
[7] = tested on: 24.0 GACCACAGCCCCCAGCAGGGGAGGCCCCCAGCAGGGGAGGCCCACACCTGCCCCAGCACCT; assay: fraction of 1-bp insertions among edited reads; higher = more 1-bp insertion outcomes; details: mESC; 2uM; 72 h treatment, harvest day 5

Cc1cccc(CC(=O)N2CCc3c2ccc(-c2cn(C)c4ncnc(N)c24)c3F)n1
fraction of edited reads among all mapped reads [1]: 0.114
fraction of microhomology deletions among edited reads [2]: 0.501
fraction of 1-bp insertions among edited reads [3]: 0.337
fraction of GFP+ cells [4]: 0.925 ± 0.19

CCn1cc(C(=O)O)c(=O)c2ccc(C)nc21 [Nalidixic acid]
fraction of GFP+ cells [4]: 1.08 ± 0.015

CO[C@H]1/C=C/O[C@@]2(C)Oc3c(C)c(O)c4c(O)c(c(/C=N/N5CCN(C6CCCC6)CC5)c(O)c4c3C2=O)NC(=O)/C(C)=C\C=C\[C@H](C)[C@H](O)[C@@H](C)[C@@H](O)[C@@H](C)[C@H](OC(C)=O)[C@@H]1C [Rifapentine]
fraction of edited reads among all mapped reads [1]: 0.14
fraction of microhomology deletions among edited reads [2]: 0.538
fraction of 1-bp insertions among edited reads [3]: 0.258
fraction of GFP+ cells [4]: 3.03 ± 0.37

O=c1c(-c2ccc(O)cc2)coc2cc(O)cc(O)c12 [Genistein]
fraction of edited reads among all mapped reads [1]: 0.113
fraction of microhomology deletions among edited reads [2]: 0.529
fraction of 1-bp insertions among edited reads [3]: 0.253
fraction of GFP+ cells [4]: 1.07 ± 0.17

O=C(CCCCCCNC(=O)c1cnc(N(c2ccccc2)c2ccccc2)nc1)NO [Ricolinostat (ACY-1215)]
fraction of GFP+ cells [4]: 0.968 ± 0.11

Nc1nc2[nH]cc(CCc3ccc(C(=O)N[C@@H](CCC(=O)O)C(=O)O)cc3)c2c(=O)[nH]1 [Pemetrexed]
fraction of edited reads among all mapped reads [1]: 0.0705
fraction of microhomology deletions among edited reads [2]: 0.608
fraction of 1-bp insertions among edited reads [3]: 0.152
fraction of GFP+ cells [4]: 1.53 ± 0.08

CN(CCOc1ccc(CC2SC(=O)NC2=O)cc1)c1ccccn1 (stereo not drawn) [Rosiglitazone]
fraction of GFP+ cells [4]: 1.48 ± 0.26

Nc1ncnc2c1c(-c1cnc3[nH]ccc3c1)nn2C1CCCC1
fraction of edited reads among all mapped reads [1]: 0.0596
fraction of microhomology deletions among edited reads [2]: 0.403
fraction of 1-bp insertions among edited reads [3]: 0.412
fraction of GFP+ cells [4]: 0.289 ± 0.034

O=C(c1ccc(Cl)cc1Cl)n1nnc2ccccc21
fraction of GFP+ cells [4]: 0.756 ± 0.056

O=C1CCc2c(ccc3ccccc23)O1 [Splitomicin]
fraction of GFP+ cells [4]: 0.636 ± 0.11

Cc1cc(C)nc(SCC(=O)Nc2ncc(Cc3cccc4ccccc34)s2)n1
fraction of edited reads among all mapped reads [5]: 0.0587
fraction of edited reads among all mapped reads [1]: 0.13
fraction of microhomology deletions among edited reads [6]: 0.552
fraction of microhomology deletions among edited reads [2]: 0.498
fraction of 1-bp insertions among edited reads [7]: 0.105
fraction of 1-bp insertions among edited reads [3]: 0.295
fraction of GFP+ cells [4]: 1.15 ± 0.61

O=c1nc(N2CCOCC2)oc2c(-c3cccc4c3sc3ccccc34)cccc12
fraction of GFP+ cells [4]: 0.761 ± 0.24

Nc1ncn([C@@H]2O[C@H](CO)[C@@H](O)[C@H]2O)c(=O)n1 [Azacitidine]
fraction of GFP+ cells [4]: 1.1 ± 0.089

CC(=O)O/N=C1\C(=O)N(Cc2cc(Cl)ccc2Cl)c2ccc(Cl)cc21
fraction of edited reads among all mapped reads [5]: 0.0521
fraction of edited reads among all mapped reads [1]: 0.0813
fraction of microhomology deletions among edited reads [6]: 0.696
fraction of microhomology deletions among edited reads [2]: 0.51
fraction of 1-bp insertions among edited reads [7]: 0.0444
fraction of 1-bp insertions among edited reads [3]: 0.256
fraction of GFP+ cells [4]: 1.21 ± 0.075

Cc1cc(O)c2c(c1)C(=O)c1cc(O)cc(O)c1C2=O [Emodin]
fraction of GFP+ cells [4]: 1.12 ± 0.16

COc1cc(Br)c(Nc2nc(-c3c(C)nc4ncccn34)cs2)c(Br)c1
fraction of GFP+ cells [4]: 0.111 ± 0.028

O=c1cc(N2CCOCC2)oc2c(-c3ccc4c(c3)OCCO4)csc12
fraction of edited reads among all mapped reads [1]: 0.0488
fraction of microhomology deletions among edited reads [2]: 0.568
fraction of 1-bp insertions among edited reads [3]: 0.201
fraction of GFP+ cells [4]: 0.48 ± 0.029

O=C(CCCCCCC(=O)Nc1ccc([C@H]2O[C@@H](CSc3nc(-c4ccccc4)c(-c4ccccc4)o3)C[C@@H](c3ccc(CO)cc3)O2)cc1)NO [Tubacin]
fraction of GFP+ cells [4]: 0.972 ± 0.16

CCc1c2c(nc3ccc(OC(=O)N4CCC(N5CCCCC5)CC4)cc13)-c1cc3c(c(=O)n1C2)COC(=O)[C@]3(O)CC [Irinotecan HCl Trihydrate]
fraction of edited reads among all mapped reads [1]: 0.104
fraction of microhomology deletions among edited reads [2]: 0.571
fraction of 1-bp insertions among edited reads [3]: 0.249
fraction of GFP+ cells [4]: 0.463 ± 0.066

CCCCOc1c(C(=O)c2c(F)cc(C)cc2F)c[nH]c2nncc1-2
fraction of edited reads among all mapped reads [5]: 0.0449
fraction of edited reads among all mapped reads [1]: 0.0886
fraction of microhomology deletions among edited reads [6]: 0.705
fraction of microhomology deletions among edited reads [2]: 0.523
fraction of 1-bp insertions among edited reads [7]: 0.0164
fraction of 1-bp insertions among edited reads [3]: 0.258
fraction of GFP+ cells [4]: 1.7 ± 0.11

CC(C)(C)OC(=O)Nc1ccc(-c2cc(C(=O)NCCCCCCC(=O)NO)no2)cc1
fraction of GFP+ cells [4]: 0.902 ± 0.059

CCN1CCN(CC(=O)Nc2ccc(-c3cccc4c(=O)cc(N5CCOCC5)oc34)c3sc4ccccc4c23)CC1
fraction of edited reads among all mapped reads [1]: 0.0396
fraction of microhomology deletions among edited reads [2]: 0.588
fraction of 1-bp insertions among edited reads [3]: 0.0821
fraction of GFP+ cells [4]: 1.08 ± 0.16

Cc1ccc(C(=O)NCCCCCC(=O)Nc2ccccc2N)cc1
fraction of edited reads among all mapped reads [1]: 0.0825
fraction of 1-bp insertions among edited reads [3]: 0.292
fraction of GFP+ cells [4]: 1.26 ± 0.13

S=c1nc[nH]c2nc[nH]c12 [6-Mercaptopurine (6-MP) Monohydrate]
fraction of edited reads among all mapped reads [1]: 0.0627
fraction of microhomology deletions among edited reads [2]: 0.429
fraction of 1-bp insertions among edited reads [3]: 0.326
fraction of GFP+ cells [4]: 1.21 ± 0.061

C[C@@H]1CN(CC(=O)Nc2ccc3c(c2)Cc2cccc(-c4cc(=O)cc(N5CCOCC5)o4)c2S3)C[C@H](C)O1
fraction of edited reads among all mapped reads [1]: 0.0449
fraction of microhomology deletions among edited reads [2]: 0.331
fraction of 1-bp insertions among edited reads [3]: 0.475
fraction of GFP+ cells [4]: 0.516 ± 0.11

NC(=O)c1ccc2nc(-c3ccc(Oc4ccc(Cl)cc4)cc3)[nH]c2c1 [Chk 2 inhibitor II (BML-277)]
fraction of edited reads among all mapped reads [1]: 0.092
fraction of microhomology deletions among edited reads [2]: 0.515
fraction of 1-bp insertions among edited reads [3]: 0.278
fraction of GFP+ cells [4]: 0.961 ± 0.26

NC(=O)C1CCCc2c1[nH]c1ccc(Cl)cc21 (stereo not drawn) [Selisistat (EX 527)]
fraction of GFP+ cells [4]: 1.18 ± 0.47

O=[N+]([O-])c1ccc(Nc2ccccc2-c2ccccc2)c2nonc12
fraction of GFP+ cells [4]: 0.854 ± 0.23

CNc1ccc([N+](=O)[O-])c(Nc2ccc3[nH]ncc3c2)n1
fraction of edited reads among all mapped reads [1]: 0.1
fraction of microhomology deletions among edited reads [2]: 0.551
fraction of 1-bp insertions among edited reads [3]: 0.269
fraction of GFP+ cells [4]: 2.16 ± 0.36

S=c1[nH]cnc2nc[nH]c12 [Mercaptopurine (6-MP)]
fraction of edited reads among all mapped reads [1]: 0.0919
fraction of microhomology deletions among edited reads [2]: 0.519
fraction of 1-bp insertions among edited reads [3]: 0.285
fraction of GFP+ cells [4]: 2.22 ± 1.1

CC(C)(C#N)c1ccc(N2C(=O)OCc3cnc4ccc(-c5cnc6ccccc6c5)cc4c32)cc1
fraction of edited reads among all mapped reads [1]: 0.0904
fraction of microhomology deletions among edited reads [2]: 0.53
fraction of 1-bp insertions among edited reads [3]: 0.267
fraction of GFP+ cells [4]: 1.01 ± 0.45

CCN(CC)CCCC(C)Nc1ccnc2cc(Cl)ccc12 (stereo not drawn) [Chloroquine Phosphate]
fraction of GFP+ cells [4]: 0.703 ± 0.14

O=C1Cc2c([nH]c3ccc(Br)cc23)-c2ccccc2N1 [Kenpaullone]
fraction of edited reads among all mapped reads [1]: 0.165
fraction of microhomology deletions among edited reads [2]: 0.526
fraction of 1-bp insertions among edited reads [3]: 0.274
fraction of GFP+ cells [4]: 1.53 ± 0.057

O=C(c1cccc(Cl)c1F)N1CCN(Cc2cccc(Nc3nccs3)n2)CC1
fraction of edited reads among all mapped reads [1]: 0.0584
fraction of microhomology deletions among edited reads [2]: 0.559
fraction of 1-bp insertions among edited reads [3]: 0.193
fraction of GFP+ cells [4]: 1.25 ± 0.38

CN(C)c1nc(N(C)C)nc(N(C)C)n1 [Altretamine]
fraction of GFP+ cells [4]: 1.41 ± 0.41

CC(C)(Oc1ccc(CCNC(=O)c2ccc(Cl)cc2)cc1)C(=O)O [Bezafibrate]
fraction of GFP+ cells [4]: 1.52 ± 0.58

Nc1cc(F)ccc1NC(=O)c1ccc(CNC(=O)/C=C/c2cccnc2)cc1 [Tucidinostat (Chidamide)]
fraction of edited reads among all mapped reads [5]: 0.0463
fraction of edited reads among all mapped reads [1]: 0.0652
fraction of microhomology deletions among edited reads [6]: 0.571
fraction of microhomology deletions among edited reads [2]: 0.502
fraction of 1-bp insertions among edited reads [7]: 0.103
fraction of 1-bp insertions among edited reads [3]: 0.272

CCn1c(=O)c(-c2ccc(Cl)cc2Cl)cc2cnc(Nc3ccc(N4CCNCC4)c(F)c3)nc21
fraction of edited reads among all mapped reads [1]: 0.0726
fraction of microhomology deletions among edited reads [2]: 0.477
fraction of 1-bp insertions among edited reads [3]: 0.288
fraction of GFP+ cells [4]: 0.433 ± 0.12

COc1ccccc1-c1cc(Nc2cccc(CS(N)(=O)=O)c2)ncn1
fraction of edited reads among all mapped reads [1]: 0.0957
fraction of microhomology deletions among edited reads [2]: 0.494
fraction of 1-bp insertions among edited reads [3]: 0.281
fraction of GFP+ cells [4]: 1.17 ± 0.072
